Screening results: PubChem BioAssay, National Center for Advancing Translational Sciences (NCATS)
Tau filament bind – binds recombinant human tau filaments; recombinant tau filaments, thioflavin S fluorescence, 15 h; filaments grown with octadecylsulfate alongside compound; 2% of 71,000 active; Potency, µM (series often up to 57.1 µM); P10636;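 note: actives lower thioflavin S fluorescence by blocking filaments or displacing dye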
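ThS-based fibril read: tau 1 uM final, inducer ODS 30 uM final, 37 C for 15 h, ex 450/em 510 nm.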
Pol III holo inh – inhibitors of bacterial DNA polymerase III holoenzyme; reconstituted DNA polymerase III holoenzyme replication, biochemical; 0.25% of 71,000 active; Potency, µM (highest dose often 57.1 µM)
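Reconstituted *E. coli* holoenzyme (0.35 nM Pol III, 1 nM beta, 154 nM SSB, 2 nM primase) was preincubated with compound for 15 min at RT. Synthesis on 1.4 nM ssM13Gori ran 35 min, then was stopped with PicoGreen/EDTA and read as dsDNA fluorescence.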
Casp1 inh – allosteric or competitive inhibitors of human caspase-1. P29466. Caspase-1 enzyme, Ac-WEHD-AFC fluorogenic rate. AID 900. Potency, µM (doses to about 57.5 µM), most hits filed as inhibitors. 0.03% of 75,000 active
Caspase-7 inhib – caspase-7 (human) inhibition, allosteric or competitive; P55210; recombinant caspase-7, Ac-DEVD-AFC fluorescence rate; Potency, µM (highest dose often 57.5 µM), most hits filed as inhibitors; 0.02% of 75,000 active; AID 889; active = well fitted inhibition curve with a large enough effect in the main read-out, with a control signal flat, not every such curve was filed as active; inconclusive = small, poorly fitted or top-dose-only effect, or a change in a side signal
ALOX15 inhib – inhibitors of human 15-lipoxygenase (ALOX15) | purified 15hLO-1, xylenol orange hydroperoxide absorbance | 1.4% of 74,000 active | AID 887 | P16050 | Potency, µM (doses to about 57.1 µM), hits mostly inhibitors; note: nearly all actives have a fitted effect of over 55% in size
Target sequence (P16050 whole entry, looked up): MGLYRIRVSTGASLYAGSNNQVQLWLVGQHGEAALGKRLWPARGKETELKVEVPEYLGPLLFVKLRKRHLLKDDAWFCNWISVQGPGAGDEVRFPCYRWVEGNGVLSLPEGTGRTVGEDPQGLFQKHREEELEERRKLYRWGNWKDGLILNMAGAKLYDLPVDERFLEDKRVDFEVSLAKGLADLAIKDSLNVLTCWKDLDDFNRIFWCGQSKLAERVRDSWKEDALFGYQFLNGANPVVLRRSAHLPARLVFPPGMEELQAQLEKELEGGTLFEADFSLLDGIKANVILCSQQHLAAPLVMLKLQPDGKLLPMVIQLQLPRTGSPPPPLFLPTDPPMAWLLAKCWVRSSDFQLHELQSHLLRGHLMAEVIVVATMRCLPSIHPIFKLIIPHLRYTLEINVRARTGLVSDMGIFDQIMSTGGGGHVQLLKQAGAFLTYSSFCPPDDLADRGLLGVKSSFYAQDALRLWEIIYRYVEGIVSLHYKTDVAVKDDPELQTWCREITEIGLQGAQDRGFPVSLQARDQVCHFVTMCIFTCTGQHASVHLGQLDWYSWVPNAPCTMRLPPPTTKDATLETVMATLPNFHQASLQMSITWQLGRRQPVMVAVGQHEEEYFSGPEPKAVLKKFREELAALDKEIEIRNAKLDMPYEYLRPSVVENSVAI
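Quantitative HTS in 25 mM Hepes pH 7.5 containing 0.01% Triton X-100: human 15hLO-1 at 40 nM, arachidonic acid at 50 uM, 6 min turnover. Product quantified via ferrous oxidation/xylenol orange, 573:405 nm absorbance ratio.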
Large screens that a line does not name were inactive; ! = repeats disagree. Rows were chosen to be rich in hits. Some 3.2% of all compounds tested hit in one or more screens of this group. Unless noted, calls come from the whole dose curve; as a rule, active = well fitted curve in the direction sought with a large enough effect; inconclusive = small, poorly fitted or top-dose-only effect, or another doubt; inactive = no such curve, though single readings can be large; an effect the other way counts as inactive or inconclusive.

CCCCNC(=O)c1cc2c(=O)n3cccc(C)c3nc2n(Cc2ccccc2)c1=N	Tau filament bind 0.2µM, Caspase-7 inhib inconclusive (no result: Casp1 inh)
c1ccc(N2CCN(c3nc4cc5c(cc4s3)OCO5)CC2)cc1	ALOX15 inhib 12.6µM
NCCCCCCCCCCNS(=O)(=O)c1cccc2c(Cl)cccc12	ALOX15 inhib inconclusive
COC(=O)c1ccc2ncccc2c1	ALOX15 inhib 7.94µM
Cc1cc(N2CCOCC2)c2c(N)c(C)cc(C)c2n1	Tau filament bind 15.8µM
COc1ccc2c(C(=O)CN(C)C3CCCCC3)c[nH]c2c1	Tau filament bind 25.1µM
Cc1nn(-c2ccc(Cl)cc2)c2[nH]c(=O)c(CNCc3ccc4c(c3)OCO4)cc12	none
O=c1oc2ccccc2c(O)c1/C=N/c1nc(-c2ccc(O)c(O)c2)cs1	ALOX15 inhib inconclusive
CNCCCC12CCC(c3ccccc31)c1ccccc12	Tau filament bind 15.8µM!, ALOX15 inhib inconclusive
Nc1c(C(=O)N2CCCCC2)sc(=S)n1-c1ccccc1	ALOX15 inhib 10µM
N#CC1=C(N)SC(N)=C(C#N)C1c1cccc(Oc2ccccc2)c1	ALOX15 inhib 5.01µM
CCC(C)c1ccc(O)c(N)c1 (stereo unspecified)	Tau filament bind inconclusive, ALOX15 inhib 12.6µM
N/N=C1/c2ccccc2N[C@H]1OC(=O)Nc1cccc(Cl)c1	Tau filament bind inconclusive
O=C(CN1C2=NCCN2c2ccccc21)C12CC3CC(CC(C3)C1)C2	none
Fc1ccc(-n2c(-c3ccco3)nc3nc4ccccc4nc32)cc1	Tau filament bind 13µM, Casp1 inh inconclusive
O=C1[C@H]2[C@H]3[C@H](O)[C@H](O)C/C(=N/OCc4ccccc4)[C@H]3CC[C@@H]2C(=O)N1Cc1ccc2c(c1)OCO2	none (no result: Tau filament bind, Pol III holo inh)
O=c1c(O)cccc2cc(O)c(O)c(O)c12	ALOX15 inhib 3.98µM (no result: Tau filament bind, Pol III holo inh)
CCOc1ccc(C2C(C#N)=C(N)SC(N)=C2C#N)cc1OCC	ALOX15 inhib inconclusive
CO[C@H]1COC(=O)C/C=C\[C@@H](C)COC(=O)[C@@H](CCSC)NC(=O)C/C=C\[C@@H]1C	none (no result: Tau filament bind, Pol III holo inh)
O=C1C(C=Nc2ccccc2O)=C(O)c2ccccc21	Tau filament bind inconclusive
Cc1cc(NC(=O)c2cc(-c3ccncc3)nc3c(C)cccc23)no1	Tau filament bind 3.2µM
COC(=O)NC(/C(C(=O)OC)=C(\C)NCc1ccccc1)c1ccc(F)cc1 (stereo unspecified)	none (no result: Tau filament bind, Pol III holo inh)
O=C1NCCCc2c1oc1ccc(O)cc21	none
O=C(O)c1ccc(Cl)c2c1C1C=CCC1C(c1ccccn1)N2 (stereo unspecified)	Pol III holo inh inconclusive, Casp1 inh inconclusive, Caspase-7 inhib inconclusive, ALOX15 inhib 15.8µM
Oc1c(-c2cc(-c3ccco3)[nH]n2)ccc2ccccc12	Tau filament bind 15.8µM
CCCNC(=O)OC[C@@H]1O[C@H](CCO/N=C\[C@@H](OC)[C@H](C)/C=C\CC(=O)OC)C=C[C@@H]1Oc1ccc(OC)cc1	none (no result: Tau filament bind, Pol III holo inh)
C=CC1=C(C(=O)O)N2C(=O)C(NC(=O)/C(=N\O)c3csc(N)n3)C2SC1 (stereo unspecified)	none (no result: Tau filament bind, Pol III holo inh)
CCOc1ccccc1CNC(=O)c1cc2occc2n1C	ALOX15 inhib 20µM
CC(=C/C=C/C(C)=C/C=C/C=C(C)/C=C/C=C(C)/C=C/C(=O)O)/C=C/C(=O)O	Tau filament bind 25.1µM
O=C(O)CSCCc1ccccc1	none
COC(=O)C1=C(C)N(Cc2ccccc2)C2=C3C(=O)CCCC3[C@@](O)(C(=O)OC)C(=O)N2C1c1ccccc1 (stereo partly specified)	none (no result: Tau filament bind, Pol III holo inh)
COc1ccc(NC2CS(=O)(=O)CC2NCc2ccco2)cc1 (stereo unspecified)	ALOX15 inhib 15.8µM
Cc1c(N(C)C(=O)c2ccco2)c(=O)n(-c2ccccc2)n1C	none
Oc1ccc(-c2nc(-c3ccc(O)c(O)c3)cs2)cc1	Tau filament bind inconclusive, ALOX15 inhib 1.58µM
COc1ccccc1/C=c1\sc2nc(-c3cccs3)nn2c1=O	none
CC(C)=CCC/C(C)=C/CO/N=C1/[C@H]2O[C@@H]2[C@@H](O)[C@H]2[C@H]1CCn1c(=O)n(Cc3cc4c(cc3Cl)OCO4)c(=O)n12	none (no result: Tau filament bind, Pol III holo inh)
CC1=CC(C)(C)N(C(=O)c2ccccc2)c2ccccc21	none
CC1=C(C#N)c2nc(N)c(C#N)c(C)c2/C1=C\c1ccccc1	ALOX15 inhib 39.8µM
O=c1[nH]c2c(cc1CNCCN1CCOCC1)c(-c1cccc(F)c1)nn2-c1ccccc1	Tau filament bind inconclusive, ALOX15 inhib 0.0316µM (no result: Caspase-7 inhib)
COc1cc(C(=O)O[C@@H]2CC(C)=CC[C@@]3(C)CC[C@](O)(C(C)C)[C@H]23)ccc1O	Tau filament bind 39.8µM (no result: Casp1 inh, Caspase-7 inhib, ALOX15 inhib)
COc1ccc(COC(=O)N/N=C2/C[C@@H](O)[C@@H](O)[C@@H]3[C@H]4C(=O)N(c5ccc(F)cc5F)C(=O)[C@@H]4CC[C@H]23)cc1	none (no result: Tau filament bind, Pol III holo inh)
CCCCCCCNS(=O)(=O)c1cccc2c(Cl)cccc12	Tau filament bind 40µM
Cc1ccc(C2C(C#N)=C(N)Oc3n[nH]c(-c4cccs4)c32)s1 (stereo unspecified)	ALOX15 inhib 25.1µM
COc1ccccc1N1CCN(S(=O)(=O)c2ccc3c4c(cccc24)C(=O)N3C)CC1	Tau filament bind 25.1µM
COc1cccc2c1NC(C(=O)O)C1CC=CC21 (stereo unspecified)	Pol III holo inh 25.1µM
COc1ccc2nc(C)cc(N3CCOCC3)c2c1	none
COc1cccc(/C=C/C2=CC3(C)CC2(C)C(c2cccc(OC)c2)CC3=O)c1 (stereo unspecified)	none (no result: Tau filament bind, Pol III holo inh)
O=S1(=O)CC(NCc2ccccc2)C(Nc2ccccc2)C1 (stereo unspecified)	none
Cc1c(N/C=C/C(=O)c2cccs2)c(=O)n(-c2ccccc2)n1C	ALOX15 inhib 25.1µM
CC(C)[C@H](NC(=O)OC(C)(C)C)[C@@H](O)CC(=O)C(C)(C)C	none (no result: Tau filament bind, Pol III holo inh)
O=C(C[n+]1ccc2ccccc2c1)c1ccc2ccc3ccccc3c2c1	Tau filament bind 2µM
COC(=O)C1=C(C)N(Cc2ccccc2)[C@]23O[C@](C(=O)OC)(C(=O)N2C1c1ccccc1)C1CCOC(=O)C13 (stereo partly specified)	none (no result: Tau filament bind, Pol III holo inh)
Cc1ccc(N=Cc2ccc(O)cc2O)cc1F	none
CCC(C)NC(=O)c1ccccc1C(=O)NC(C)CC (stereo unspecified)	none
FC(F)C(F)(F)C(F)(F)C(F)(F)c1cc(-c2ccccc2)n[nH]1	Tau filament bind 10µM, ALOX15 inhib inconclusive
O=C(Nc1ccc2c(c1)OCO2)[C@@H]1[C@@H]2C(=O)N(C3CCCCC3)C(=O)[C@@H]2C2c3ccccc3C=CN21 (stereo partly specified)	Tau filament bind inconclusive, Casp1 inh inconclusive, Caspase-7 inhib inconclusive, ALOX15 inhib inconclusive
